Experimental data as given in the supplement of paper PMC10849652.
About 7,900 targets were measured; listed, in parts, are those with a hit and a random draw of the rest. About 0.6% of all pairs of compound and target were hits.

Tests used:
Experiment in all cases: log2 fold change, soluble protein after heating vs DMSO (PISA); higher = thermal stabilisation; K562 cells, 10 uM, 30 min; active = over 0.2 and 3.5 SD of the protein, either way, in both replicates (recomputed)
[1] = compound: CC[C@@H]1C(=O)N(C)c2cnc(Nc3ccc(C(=O)NC4CCN(C)CC4)cc3OC)nc2N1C1CCCC1
In short: (§1)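 Soluble protein was quantified by TMTpro 16plex LC-MS/MS after channel sums were equalised. It was obtained as the supernatant after 21,000xg for 90 min from pooled aliquots of K562 cells (2×10^6 cells/mL, 10 μM compound, 30 min) heated for 3 min across 48°C-58°C and extracted in PBS with 0.5% NP-40 at 4°C. Thermal stability values are relative to control samples and come from duplicates. They are given as log2 fold changes.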

[2] = compound: CC[C@@H]1C(=O)N(C)c2cnc(Nc3ccc(C(=O)N[C@H]4CC[C@H](N5CCN(CC6CC6)CC5)CC4)cc3OC)nc2N1C(C)C [volasertib]
In short: as §1

[3] = compound: CC[C@H](C)N1C=C(C2=C(C=C(C=C21)C3=CN=C(C=C3)N4CCNCC4)C(=O)NCC5=C(C=C(NC5=O)C)C)C
In short: as §1

[4] = compound: CC[C@H](C)[C@@H](C(=O)N[C@@H]([C@@H](C)O)C(=O)N[C@@H](CC(C)C)C(=O)[C@]1(CO1)C)NC(=O)[C@H]([C@@H](C)CC)N(C)C(=O)C [epoxomicin]
In short: as §1

[5] = compound: CCn1c(C(=O)N(C2CC2)C2CC2)cc2c3c(ncn3C)c(Nc3cc(C)n(C)n3)nc21
In short: as §1

[6] = compound: CCn1cc(-c2ccnc3[nH]c(-c4cccc(CN(C)C)c4)cc23)c(-c2ccc(NC(=O)N(C)C)cc2)n1
In short: as §1

[7] = compound: CN(C)CC(=O)Nc1ccc2[nH]c(=O)c3ccccc3c2c1
In short: as §1

[8] = compound: CN(CCOC1=CC=C(C=C1)C[C@H]2C(=O)NC(=O)S2)C3=CC=CC=N3 (racemic) [rosiglitazone]
In short: as §1

[9] = compound: CN1C2=C(C3=C1C(=O)N(N=C3)CC4=CC(=CC=C4)N)SC(=C2)S(=O)C
In short: as §1

[10] = compound: CN1CCC(CNc2ccc3ncc(-c4cccc(OC(F)(F)F)c4)n3n2)CC1
In short: as §1

Measured: log2 fold change

GSTM4 (UniProt Q03013)
inactive: [1] 0.202 | [2] 0.095 | [3] 0.039 | [4] -0.009 | [5] 0.036 | [6] -0.063 | [7] 0.025 | [8] -0.24 | [9] -0.054 | [10] -0.182

GSTO1 (UniProt P78417)
UniProt P78417, sequence (P78417 whole entry, looked up): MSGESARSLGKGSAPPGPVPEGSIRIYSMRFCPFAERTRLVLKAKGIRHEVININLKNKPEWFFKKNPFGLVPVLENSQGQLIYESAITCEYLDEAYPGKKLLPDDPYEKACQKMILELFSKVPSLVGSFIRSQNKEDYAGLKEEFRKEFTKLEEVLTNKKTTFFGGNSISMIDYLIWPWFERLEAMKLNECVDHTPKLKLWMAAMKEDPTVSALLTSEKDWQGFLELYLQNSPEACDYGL
inactive: [1] 0.005 | [2] 0.08 | [3] 0.009 | [4] 0.013 | [5] 0.036 | [6] -0.052 | [7] -0.007 | [8] 0.018 | [9] -0.082 | [10] 0.084

GMEB2 (UniProt Q9UKD1)
active: [2] -0.282
inactive: [1] 0.05 | [3] 0.062 | [4] 0.156 | [5] -0.059 | [6] -0.048 | [7] 0.018 | [8] 0.145 | [9] -0.03 | [10] -0.075

FDXR isoform 7 (UniProt P22570)
UniProt P22570, sequence (P22570 whole entry, looked up): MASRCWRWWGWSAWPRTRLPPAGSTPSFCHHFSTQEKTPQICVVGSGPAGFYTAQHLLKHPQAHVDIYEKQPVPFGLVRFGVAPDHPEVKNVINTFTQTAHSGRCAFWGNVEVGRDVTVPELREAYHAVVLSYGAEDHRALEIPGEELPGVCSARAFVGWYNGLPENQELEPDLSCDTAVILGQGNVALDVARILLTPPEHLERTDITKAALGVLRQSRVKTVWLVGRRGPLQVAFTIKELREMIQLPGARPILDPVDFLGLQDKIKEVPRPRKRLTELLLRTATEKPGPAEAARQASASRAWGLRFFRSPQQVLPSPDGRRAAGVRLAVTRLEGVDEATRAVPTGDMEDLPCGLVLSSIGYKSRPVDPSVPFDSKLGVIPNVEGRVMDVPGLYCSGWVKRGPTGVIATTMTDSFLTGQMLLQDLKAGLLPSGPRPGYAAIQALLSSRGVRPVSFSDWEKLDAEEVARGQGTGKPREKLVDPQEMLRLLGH
active: [10] -0.387
inactive: [1] 0.052 | [2] 0.003 | [3] 0.025 | [4] 0.059 | [5] 0.01 | [6] -0.144 | [7] 0.012 | [8] 0.035 | [9] -0.097

H2AFX (UniProt P16104)
inactive: [1] 0.002 | [2] 0.214 | [3] -0.096 | [4] -0.237 | [5] -0.01 | [6] 0.279 | [7] -0.213 | [8] -0.101 | [9] 0.501 | [10] 0.082

FEN1 (UniProt P39748)
inactive: [1] -0.073 | [2] -0.037 | [3] 0.086 | [4] 0.109 | [5] -0.13 | [6] -0.174 | [7] 0.155 | [8] 0.17 | [9] -0.057 | [10] -0.283

HNRNPH2 (UniProt P55795)
UniProt P55795, sequence (P55795 whole entry, looked up): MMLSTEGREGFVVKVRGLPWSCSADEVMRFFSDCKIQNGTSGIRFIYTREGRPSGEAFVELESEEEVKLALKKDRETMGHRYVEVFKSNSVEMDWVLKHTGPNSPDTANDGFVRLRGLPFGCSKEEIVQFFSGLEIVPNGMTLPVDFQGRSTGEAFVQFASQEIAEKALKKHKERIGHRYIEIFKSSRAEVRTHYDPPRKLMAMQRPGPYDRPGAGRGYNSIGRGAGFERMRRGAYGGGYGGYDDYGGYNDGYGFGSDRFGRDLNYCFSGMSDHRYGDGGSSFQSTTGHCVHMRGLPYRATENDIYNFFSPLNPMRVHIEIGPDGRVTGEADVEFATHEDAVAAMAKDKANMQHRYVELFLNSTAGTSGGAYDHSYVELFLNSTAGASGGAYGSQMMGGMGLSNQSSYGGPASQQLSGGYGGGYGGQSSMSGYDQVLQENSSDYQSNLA
inactive: [1] -0.119 | [3] 0.073 | [4] -0.004 | [5] -0.202 | [6] 0 | [7] 0.069 | [8] 0.038 | [9] 0.087 | [10] -0.06
active: [2] -0.667

HHEX (UniProt Q03014)
inactive: [1] 0.027 | [2] 0.07 | [3] 0.053 | [4] 0.164 | [5] 0.019 | [6] 0.05 | [7] 0.234 | [8] -0.029 | [9] 0.117 | [10] -0.023

GCSH (UniProt P23434)
UniProt P23434, sequence (P23434 whole entry, looked up): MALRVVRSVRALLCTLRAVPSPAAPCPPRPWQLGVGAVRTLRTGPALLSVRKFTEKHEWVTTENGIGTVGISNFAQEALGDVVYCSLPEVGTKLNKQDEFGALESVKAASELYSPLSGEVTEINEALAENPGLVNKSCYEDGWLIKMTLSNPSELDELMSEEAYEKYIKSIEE
active: [10] -0.338
inactive: [1] 0.055 | [2] 0.065 | [3] -0.078 | [4] 0.005 | [5] 0.05 | [6] 0.023 | [7] 0.028 | [8] 0.053 | [9] 0.012

GTF2A1 (UniProt P52655)
inactive: [1] -0.012 | [2] 0.061 | [3] -0.051 | [4] 0.201 | [5] 0.019 | [6] 0.035 | [7] -0.006 | [8] -0.029 | [9] -0.018 | [10] -0.051

GTF3C4 (UniProt Q9UKN8)
active: [2] -0.263
inactive: [1] -0.002 | [3] 0.001 | [4] -0.001 | [5] -0.003 | [6] -0.003 | [7] -0.024 | [8] 0.012 | [9] 0.007 | [10] 0

FMC1 (UniProt Q96HJ9)
UniProt Q96HJ9, sequence (Q96HJ9 whole entry, looked up): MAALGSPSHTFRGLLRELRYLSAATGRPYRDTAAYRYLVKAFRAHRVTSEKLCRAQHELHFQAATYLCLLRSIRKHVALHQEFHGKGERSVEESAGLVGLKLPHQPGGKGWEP
inactive: [1] 0.04 | [2] 0.102 | [3] -0.039 | [4] 0.059 | [5] -0.102 | [6] 0.046 | [7] -0.057 | [8] 0.044 | [9] -0.01 | [10] -0.02

GNL1 (UniProt P36915)
UniProt P36915, sequence (P36915 whole entry, looked up): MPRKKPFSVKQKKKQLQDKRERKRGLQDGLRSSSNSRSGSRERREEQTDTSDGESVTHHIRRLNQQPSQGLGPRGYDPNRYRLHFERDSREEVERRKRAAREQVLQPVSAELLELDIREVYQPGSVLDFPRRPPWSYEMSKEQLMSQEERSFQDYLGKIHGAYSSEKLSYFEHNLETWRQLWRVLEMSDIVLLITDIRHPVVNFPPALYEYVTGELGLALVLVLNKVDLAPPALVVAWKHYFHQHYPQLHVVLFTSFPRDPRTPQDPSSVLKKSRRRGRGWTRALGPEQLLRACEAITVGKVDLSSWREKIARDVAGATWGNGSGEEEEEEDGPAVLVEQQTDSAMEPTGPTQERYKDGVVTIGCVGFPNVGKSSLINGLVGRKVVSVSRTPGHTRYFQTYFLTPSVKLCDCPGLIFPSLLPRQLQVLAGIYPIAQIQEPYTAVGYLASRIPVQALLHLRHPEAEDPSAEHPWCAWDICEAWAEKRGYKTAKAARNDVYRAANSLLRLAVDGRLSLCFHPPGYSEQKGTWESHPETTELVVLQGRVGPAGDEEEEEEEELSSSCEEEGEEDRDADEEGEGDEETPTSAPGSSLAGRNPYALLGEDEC
inactive: [1] -0.095 | [3] 0.027 | [4] 0.008 | [5] -0.006 | [6] -0.1 | [7] 0.024 | [8] 0.01 | [9] -0.083 | [10] -0.053
active: [2] -0.229

FLNA (UniProt P21333)
active: [2] -0.375
inactive: [1] -0.121 | [3] 0.078 | [4] 0.063 | [5] -0.074 | [6] -0.004 | [7] 0.029 | [8] 0.019 | [9] 0.052 | [10] -0.12

GTF2A2 (UniProt P52657)
inactive: [1] 0.053 | [2] 0.097 | [3] -0.07 | [4] 0.036 | [5] 0.03 | [6] 0.025 | [7] -0.03 | [8] 0.003 | [9] -0.046 | [10] -0.031

H2AZ1 (UniProt P0C0S5)
inactive: [1] 0 | [2] 0.065 | [3] -0.084 | [4] -0.311 | [5] 0.054 | [6] 0.103 | [7] -0.071 | [8] -0.052 | [9] 0.435 | [10] 0.026

GNB2 (UniProt P62879)
active: [10] 0.3
inactive: [1] 0.122 | [2] 0.103 | [3] 0.003 | [4] 0.046 | [5] -0.01 | [6] -0.023 | [7] -0.042 | [8] -0.01 | [9] -0.079

GALK1 isoform 2 (UniProt P51570)
inactive: [1] -0.03 | [2] -0.009 | [3] 0.053 | [4] 0.131 | [5] 0.026 | [6] -0.064 | [7] 0.106 | [8] 0.024 | [9] -0.049 | [10] -0.03

HDGFL2 (UniProt Q7Z4V5)
UniProt Q7Z4V5, sequence (Q7Z4V5 whole entry, looked up): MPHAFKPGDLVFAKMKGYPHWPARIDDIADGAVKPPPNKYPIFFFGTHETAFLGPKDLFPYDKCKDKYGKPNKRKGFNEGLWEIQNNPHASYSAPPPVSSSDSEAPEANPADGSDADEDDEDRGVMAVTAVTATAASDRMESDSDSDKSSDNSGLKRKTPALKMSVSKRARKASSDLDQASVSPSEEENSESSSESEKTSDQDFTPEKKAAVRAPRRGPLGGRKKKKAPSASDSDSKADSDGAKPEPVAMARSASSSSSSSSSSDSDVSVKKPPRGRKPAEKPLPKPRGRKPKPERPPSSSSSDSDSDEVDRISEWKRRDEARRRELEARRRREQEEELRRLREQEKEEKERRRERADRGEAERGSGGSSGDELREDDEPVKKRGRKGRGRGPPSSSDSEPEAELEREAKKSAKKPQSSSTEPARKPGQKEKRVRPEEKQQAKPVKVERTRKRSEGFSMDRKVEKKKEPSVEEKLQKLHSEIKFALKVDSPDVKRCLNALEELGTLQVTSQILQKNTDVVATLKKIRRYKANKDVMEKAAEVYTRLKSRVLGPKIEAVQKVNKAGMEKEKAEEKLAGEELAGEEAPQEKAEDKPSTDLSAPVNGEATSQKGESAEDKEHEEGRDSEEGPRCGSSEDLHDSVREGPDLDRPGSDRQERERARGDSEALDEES
inactive: [1] -0.019 | [2] 0.014 | [3] -0.043 | [4] 0.012 | [5] -0.006 | [6] 0.015 | [7] -0.011 | [8] -0.004 | [9] 0.006 | [10] -0.033

GLS isoform 3 (UniProt O94925)
UniProt O94925, sequence (O94925 whole entry, looked up): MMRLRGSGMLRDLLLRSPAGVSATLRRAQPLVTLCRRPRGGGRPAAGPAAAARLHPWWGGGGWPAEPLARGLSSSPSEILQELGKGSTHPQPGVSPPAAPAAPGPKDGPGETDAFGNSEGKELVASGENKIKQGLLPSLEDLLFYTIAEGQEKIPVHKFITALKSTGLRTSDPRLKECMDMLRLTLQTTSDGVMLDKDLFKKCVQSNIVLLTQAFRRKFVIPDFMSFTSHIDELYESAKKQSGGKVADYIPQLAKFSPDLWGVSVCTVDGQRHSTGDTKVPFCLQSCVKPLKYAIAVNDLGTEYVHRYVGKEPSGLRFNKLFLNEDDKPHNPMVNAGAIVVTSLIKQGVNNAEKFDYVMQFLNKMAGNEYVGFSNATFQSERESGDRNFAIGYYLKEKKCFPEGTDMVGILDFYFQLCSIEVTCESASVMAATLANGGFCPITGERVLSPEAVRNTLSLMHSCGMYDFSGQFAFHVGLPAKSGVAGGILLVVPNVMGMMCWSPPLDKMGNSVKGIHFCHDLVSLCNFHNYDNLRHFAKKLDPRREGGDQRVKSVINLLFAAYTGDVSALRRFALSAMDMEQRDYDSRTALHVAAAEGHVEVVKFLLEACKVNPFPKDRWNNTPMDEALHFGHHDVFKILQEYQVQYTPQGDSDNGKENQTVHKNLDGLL
inactive: [1] -0.172 | [3] 0.126 | [4] 0.152 | [5] -0.017 | [6] -0.055 | [7] 0.069 | [8] 0.046 | [9] -0.039 | [10] -0.364
active: [2] -0.699

GTF2H3 (UniProt Q13889)
active: [10] -0.34
inactive: [1] 0.004 | [2] -0.122 | [3] 0.066 | [4] -0.099 | [5] -0.035 | [6] 0.115 | [7] 0.052 | [8] -0.046 | [9] 0.027

IDI1 isoform 2 (UniProt Q13907)
UniProt Q13907, sequence (Q13907 whole entry, looked up): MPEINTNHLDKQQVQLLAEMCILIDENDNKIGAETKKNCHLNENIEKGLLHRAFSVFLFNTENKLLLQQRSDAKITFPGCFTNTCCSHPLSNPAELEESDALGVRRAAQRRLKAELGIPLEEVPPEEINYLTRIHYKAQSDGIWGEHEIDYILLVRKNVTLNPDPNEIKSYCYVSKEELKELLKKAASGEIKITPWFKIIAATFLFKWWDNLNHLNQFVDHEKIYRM
inactive: [1] 0.055 | [2] 0.127 | [3] -0.05 | [4] -0.079 | [5] -0.008 | [6] -0.081 | [7] -0.065 | [8] -0.01 | [9] -0.004 | [10] -0.005

HOOK3 (UniProt Q86VS8)
UniProt Q86VS8, sequence (Q86VS8 whole entry, looked up): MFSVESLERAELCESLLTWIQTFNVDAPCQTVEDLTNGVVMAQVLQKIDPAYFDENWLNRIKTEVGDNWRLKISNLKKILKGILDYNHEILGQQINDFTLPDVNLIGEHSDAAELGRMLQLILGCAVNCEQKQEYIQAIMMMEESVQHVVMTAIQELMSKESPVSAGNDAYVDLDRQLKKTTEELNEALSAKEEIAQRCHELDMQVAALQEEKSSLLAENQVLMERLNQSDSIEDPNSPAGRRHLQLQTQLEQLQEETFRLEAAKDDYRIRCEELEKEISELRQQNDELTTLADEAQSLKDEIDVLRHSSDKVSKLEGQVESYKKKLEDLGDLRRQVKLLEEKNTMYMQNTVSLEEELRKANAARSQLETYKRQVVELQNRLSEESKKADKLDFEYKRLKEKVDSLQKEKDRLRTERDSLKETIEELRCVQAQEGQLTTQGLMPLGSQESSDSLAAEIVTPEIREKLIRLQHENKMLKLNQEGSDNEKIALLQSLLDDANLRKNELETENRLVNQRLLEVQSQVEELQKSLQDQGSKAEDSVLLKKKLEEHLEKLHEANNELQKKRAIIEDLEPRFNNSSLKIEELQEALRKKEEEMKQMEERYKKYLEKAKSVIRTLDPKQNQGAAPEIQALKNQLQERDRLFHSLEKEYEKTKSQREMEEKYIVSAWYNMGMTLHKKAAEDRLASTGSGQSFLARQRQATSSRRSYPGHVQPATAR
active: [2] -0.395 | [10] -0.358
inactive: [1] -0.151 | [3] 0.034 | [4] 0.004 | [5] 0.006 | [6] -0.017 | [7] 0.005 | [8] 0.09 | [9] 0.031

GCLM (UniProt P48507)
active: [2] -0.41
inactive: [1] -0.183 | [3] 0.058 | [4] 0.03 | [5] -0.049 | [6] -0.046 | [7] 0.042 | [8] 0.082 | [9] 0.03 | [10] -0.112

FBXO42 (UniProt Q6P3S6)
inactive: [1] 0.093 | [2] 0.011 | [3] 0.028 | [4] 0.056 | [5] -0.031 | [6] 0.002 | [7] -0.019 | [8] 0.027 | [9] 0.032 | [10] 0.021

GYG1 (UniProt P46976)
inactive: [1] 0.107 | [2] 0.338 | [3] 0 | [4] -0.104 | [5] 0.011 | [6] -0.045 | [7] 0.019 | [8] -0.045 | [9] 0.016 | [10] -0.011

HNRNPUL2 (UniProt Q1KMD3)
inactive: [1] 0.172 | [2] 0.135 | [3] -0.023 | [4] -0.084 | [5] -0.036 | [6] 0.092 | [7] -0.012 | [8] -0.007 | [9] 0.131 | [10] -0.013

GATA1 (UniProt P15976)
UniProt P15976, sequence (P15976 whole entry, looked up): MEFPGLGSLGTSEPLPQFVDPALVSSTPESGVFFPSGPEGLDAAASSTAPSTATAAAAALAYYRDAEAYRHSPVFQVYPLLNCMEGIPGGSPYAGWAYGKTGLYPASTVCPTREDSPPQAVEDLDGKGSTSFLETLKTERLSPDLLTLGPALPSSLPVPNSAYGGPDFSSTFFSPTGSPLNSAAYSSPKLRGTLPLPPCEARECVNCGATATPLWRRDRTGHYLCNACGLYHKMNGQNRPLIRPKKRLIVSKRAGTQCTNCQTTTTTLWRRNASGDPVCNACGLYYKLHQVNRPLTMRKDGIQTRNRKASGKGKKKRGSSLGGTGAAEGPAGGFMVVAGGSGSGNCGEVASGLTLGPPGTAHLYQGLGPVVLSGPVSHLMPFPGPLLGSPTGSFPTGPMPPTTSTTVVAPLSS
inactive: [1] 0.134 | [2] 0.076 | [3] -0.036 | [4] 0.152 | [5] -0.026 | [6] 0.04 | [7] -0.084 | [8] -0.021 | [9] 0.046 | [10] 0.119

HBQ1 (UniProt P09105)
UniProt P09105, sequence (P09105 whole entry, looked up): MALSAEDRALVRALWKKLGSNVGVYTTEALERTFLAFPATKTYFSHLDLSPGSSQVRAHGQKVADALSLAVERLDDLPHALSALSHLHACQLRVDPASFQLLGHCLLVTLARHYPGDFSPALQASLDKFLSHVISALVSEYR
inactive: [1] 0.01 | [2] -0.014 | [3] -0.005 | [5] 0.069 | [6] -0.064 | [7] 0.047 | [8] 0.021 | [9] -0.145 | [10] 0.063
active: [4] 0.375

FECH isoform 2 (UniProt P22830)
inactive: [1] 0.399 | [2] 0.368 | [3] 0.037 | [4] -0.088 | [5] 0.251 | [6] 0.203 | [7] 0.001 | [8] 0 | [9] -0.123 | [10] 0.163
